Source: the supplement of paper PMC6555819

Legend:
Assay in all cases: PBM binding z-score (relative to random genomic background probes); higher = stronger binding; sequences stand for … in GC…GCGATTGACAGCGTAGAATGAAGG
[1] = test system: PPARg:RXRa DBDmut IVT, anti-RXR (DBD mutation: RXRa K156A/R161A, NR concentration 270 nM, RXRa partner concentration 90 nM)
Outline: (§1)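 Custom Agilent 4×180K protein-binding microarrays carried double-stranded probes. Their 34-nt variable regions held direct-repeat seeds, single-nucleotide variants, half-site ablations and random human genomic background sequences. Arrays were incubated 1 h with ligand-free nuclear receptor dimers in PBS pH 7.4, 2% milk, 0.02% Triton X-100, 1 mM DTT, 0.2 mg/mL BSA and 0.4 mg/ml salmon testes DNA. Antibodies against each partner (one per run) detected binding, and scanned fluorescence was regression-normalized. Binding z-scores use random background probes as reference.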

[2] = test system: PPARg:RXRa IVT, anti-PPARg (NR concentration 270 nM, RXRa partner concentration 90 nM)
Outline: as §1

[3] = test system: PPARg DBDmut:RXRa IVT, anti-PPARg (DBD mutation: PPARg1 K132A/R137A, NR concentration 270 nM, RXRa partner concentration 90 nM)
Outline: as §1

[4] = test system: PPARg DBDmut IVT, anti-PPARg (DBD mutation: PPARg1 K132A/R137A, NR concentration 270 nM)
Outline: as §1

[5] = test system: PPARg homodimer (NR concentration 180 nM)
Outline: as §1

[6] = test system: PXR:RXRa (NR concentration 270 nM, RXRa partner concentration 90 nM)
Outline: as §1

[7] = test system: PXR homodimer (NR concentration 270 nM)
Outline: as §1

[8] = test system: RARa:RXR (NR concentration 270 nM, RXRa partner concentration 90 nM)
Outline: as §1

[9] = test system: RARa homodimer (NR concentration 270 nM)
Outline: as §1

[10] = test system: RARb:RXRa (NR concentration 270 nM, RXRa partner concentration 90 nM)
Outline: as §1

| Sequence | PBM binding z-score [1] | PBM binding z-score [2] | PBM binding z-score [3] | PBM binding z-score [4] | PBM binding z-score [5] | PBM binding z-score [6] | PBM binding z-score [7] | PBM binding z-score [8] | PBM binding z-score [9] | PBM binding z-score [10] |
| --- | --- | --- | --- | --- | --- | --- | --- | --- | --- | --- |
| GCTAGCAGGCCATTTGGGTCATTCAATGACGGGC | 2.06 | 2.04 | -1.48 | -1.11 | -0.184 | 0.822 | 0.976 | 0.854 | -0.862 | 1.28 |
| GCTGCTACGTCAGGTTGGTCAGCTAACGGGTACG | -0.264 | -0.651 | -0.712 | -1.19 | -0.583 | -0.691 | -0.732 | -0.51 | -1.16 | -0.154 |
| ACTATTAGTAGAGACGAGGGCAACCGATAGGTTG | -0.0666 | 0.751 | 1.1 | 0.293 | 0.251 | 0.541 | 0.137 | 0.421 | 0.262 | 0.97 |
| CGTCCAAGGTGAAAGGTCAGTGAAGAGATGACGG | 2.98 | 5.2 | -0.368 | -0.702 | 3.24 | 4.74 | 0.474 | 6.87 | 1.47 | 4.62 |
| GCAGACAGGTGAAACGCAGGTAACTCGGGGTGGC | 0.722 | 0.559 | -0.371 | -1.17 | -0.333 | 0.0221 | -0.587 | 0.361 | -1.06 | 0.754 |
| ATCTCAAGGTAACAAGTTCAGTGAAAGAGAGGAC | 0.525 | 1.3 | 1.3 | 1.1 | 1.41 | 1.88 | 2.27 | 1.33 | 1.14 | 2.08 |
| ACTTGCAGGCCAAGGGTCACTCAAGATTAGTCCG | 2.34 | 4.29 | 0.459 | -0.141 | 1.94 | 3.22 | 0.0748 | 3.99 | 0.96 | 3.6 |
| TCTTGTAGATCAATGGTTAAGAAAGCCGAAGCCT | 1.89 | 0.567 | 0.47 | 0.225 | -0.106 | 0.039 | -0.283 | 0.142 | 0.324 | -0.236 |
| ATCTCTAGGTAACTAGTTCAGTGAAAGAGAGGAC | 2.81 | 2.6 | 1.49 | 0.893 | 0.154 | 0.527 | 0.481 | 0.382 | 0.388 | 0.464 |
| GCTTACGGGTCAAAGGTTATAGCGTGAATAGAAT | 4.36 | 6.22 | 1.03 | 1.18 | 2.67 | 5.96 | 0.264 | 7.96 | 0.595 | 4.33 |
| ACTAGCAGGCCAAGTGTCACTCAAGATTAGTCCG | 1.36 | 1.14 | -0.753 | -0.466 | -0.0608 | -0.239 | -0.525 | 0.0332 | -0.483 | 0.887 |
| CAAACTAGGTCACGAAAGCTCAAAGTCGAATGAC | 8.36 | 8.78 | 1.59 | 1.7 | 2.09 | 2.01 | -0.0695 | 2.59 | 0.726 | 4.42 |
| TAGCCTGGGTCATTCAGGGGCCAGTATAGAAAGC | 0.888 | 2.36 | 0.524 | -0.652 | 1.98 | 2.3 | -0.415 | 3.78 | -0.568 | 3.35 |
| CAAACTAGGTCAAGACGTCAAAGTCCGCTTCCCG | 7.92 | 8.15 | 1.87 | 1.07 | 1.86 | 1.24 | -0.0732 | 2.5 | 0.685 | 3.97 |
| GCTGCTAGGTCAACTCATGGTCAGCTAAAGCTCG | 4.52 | 4.36 | -0.224 | 0.163 | 1.2 | 1.83 | -0.544 | 2.76 | 0.409 | 4.46 |
| TCTATTAGTGGATTAGGGCAACCGAAACAGCGGA | 2.45 | 2.24 | 0.96 | 1.11 | 1.27 | 0.235 | 0.482 | 0.458 | 1.39 | 0.682 |
| CCTTACGGGTCACTGACGGGTTATAGCATTTGGA | 2.64 | 3.56 | 0.267 | 0.298 | 3.14 | 3.66 | -0.038 | 4.82 | 0.976 | 4.04 |
| AGTATGAGGTTATACGTAGATCAGGGAAGAAAGT | 1.1 | 0.98 | 0.752 | 0.274 | 0.842 | 1.25 | 0.582 | 1.66 | 0.209 | 1.58 |
| TCGAGTAGGTTACCTATGGGGCATTCAGCTTTCT | 2.71 | 2.51 | -0.176 | -0.57 | -0.445 | 0.0182 | -0.655 | 0.469 | -0.643 | 0.753 |
| CCTCCTAGGTCATGGTCAGCTAATCTACAGTATG | 3.36 | 3.76 | 0.488 | 0.0352 | 1.57 | 1.77 | 0.241 | 2.36 | 1.05 | 4.02 |
| CTCGAAAGGTCGTACTCAGGTGAGTATACCAAAC | 1.03 | 1.95 | 0.751 | 1.1 | 2.32 | 3.69 | 0.0401 | 4.62 | 0.162 | 3.75 |
| TCTATTGGTTGAAGGGCAACCGACGAGTCCGTTT | 1.93 | 0.82 | 0.765 | 0.266 | 1.09 | 0.725 | 0.614 | 0.74 | 0.718 | 1.55 |
| CAAACTAGGTCACCCGAAGGTCAAAGTCCGCATG | 8.43 | 8.81 | 7.92 | 7.09 | 11.1 | 6.02 | 2.67 | 7.7 | 3.95 | 5.29 |
| TCTGCTAGTTCAGTTGGTCAGCTAACGAGCTGCC | 0.762 | 0.394 | -0.505 | -0.636 | -1.77 | -0.0751 | -0.641 | -0.244 | -1.61 | 0.778 |
